Compound activity deposited in PubChem by National Center for Advancing Translational Sciences (NCATS).
HTT aggregate: qHTS Multiplex Assay to Identify Dual Action Probes in a Cell Model of Huntington: Aggregate Formation (GFP). Potency, µM (highest dose often 46.1 µM), for inactives: at the top dose activity change, negative = inhibition, usual class: inhibitors. AID 1688, 2009. PC12 HttQ103-GFP aggregates, Acumen cytometry, 40 h. 220,000 tested, 1.1% active; active means well fitted curve in the direction sought with a large enough effect; inconclusive means small, poorly fitted or top-dose-only effect, or another doubt; inactive means no such curve, though single readings can be large; an effect the other way counts as inactive or inconclusive; further: on the % scale 0 is the no-effect control and ±100 the full control effect; nearly all actives have a fitted effect of over 60% in size
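Multiplexed with ATP-based cell death, this channel scores GFP aggregates in PC12 cells expressing inducible HTTex1-Q103-GFP. Induction used 100 nM tebufenozide; compounds were tested in concentration series.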
ALDH1A1 inh: qHTS Assay for Inhibitors of Aldehyde Dehydrogenase 1 (ALDH1A1); Potency, µM (doses to about 75.3 µM), without a hit: at the top dose activity, negative = inhibition, usual class: inhibitors; 220,000 tested, 7.3% active; Aldehyde dehydrogenase 1A1 (Homo sapiens), P00352; Purified ALDH1A1, NADH fluorescence, propionaldehyde substrate;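 further: plate controls were no enzyme wells and a reference inhibitor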
Lamin A splicing: qHTS Assay for Modulators of Lamin A Splicing; HeLa LMNA splicing GFP/RFP minigene ratio, 48 h; Potency, µM (titrated, usually from 46.1 µM), without a hit: at the highest dose ratio change, negative = inhibition, actives largely listed as inhibitors; 200,000 tested, 0.01% active; AID 1487, 2009; active means well fitted inhibition curve with a large enough effect in the signal ratio, with a control signal flat, not every such curve was filed as active; inconclusive means small, poorly fitted or top-dose-only effect, or effect the other way, or a change in a side signal; the % refers to the signal ratio; further: on the % scale 0 is the no-effect control and ±100 the full control effect
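S3 HeLa stable clones carrying a lamin A-EGFP splicing minigene plus DsRed2 were seeded at 600 cells/well in Opti-MEM with 2% FBS, pin-dosed and incubated 48 h at 37°C. Acumen cytometry (488 nm) gave the GFP/RFP total-intensity ratio.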
JMJD2E inh: qHTS Assay for Inhibitors of Human Jumonji Domain Containing 2E (JMJD2E); JMJD2E catalytic domain, FDH-coupled NADH fluorescence (FDH is formaldehyde dehydrogenase); Lysine-specific demethylase 4E (Homo sapiens), B2RXH2; AID 2147, 2009; 230,000 tested, 1.6% active; Potency, µM (titrated, usually from 57.1 µM), inactives show at the highest dose activity change, negative = inhibition, actives largely listed as inhibitors;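 further: 0% = wells with enzyme and -100% = buffer wells without enzyme; nearly all actives have a fitted effect of over 50% in size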
Target sequence (B2RXH2 1-337 limits assumed): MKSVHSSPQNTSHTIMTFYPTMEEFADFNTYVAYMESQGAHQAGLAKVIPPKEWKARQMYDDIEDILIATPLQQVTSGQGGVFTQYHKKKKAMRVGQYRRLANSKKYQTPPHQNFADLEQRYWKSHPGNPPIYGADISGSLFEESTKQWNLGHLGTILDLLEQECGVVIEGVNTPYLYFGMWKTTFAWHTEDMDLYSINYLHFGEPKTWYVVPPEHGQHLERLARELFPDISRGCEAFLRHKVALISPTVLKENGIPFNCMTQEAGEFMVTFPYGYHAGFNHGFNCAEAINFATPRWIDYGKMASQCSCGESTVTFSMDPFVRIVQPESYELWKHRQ
HPGD inh: qHTS Assay for Inhibitors of HPGD (15-Hydroxyprostaglandin Dehydrogenase) | 150,000 tested, 4.3% active | purified HPGD, NADH fluorescence kinetic, PGE2 substrate | Potency, µM, for the others: top-dose activity change, negative = inhibition, actives largely listed as inhibitors; further: on the % scale 0 is the no-effect control and ±100 the full control effect
Target sequence (P15428 whole entry, looked up): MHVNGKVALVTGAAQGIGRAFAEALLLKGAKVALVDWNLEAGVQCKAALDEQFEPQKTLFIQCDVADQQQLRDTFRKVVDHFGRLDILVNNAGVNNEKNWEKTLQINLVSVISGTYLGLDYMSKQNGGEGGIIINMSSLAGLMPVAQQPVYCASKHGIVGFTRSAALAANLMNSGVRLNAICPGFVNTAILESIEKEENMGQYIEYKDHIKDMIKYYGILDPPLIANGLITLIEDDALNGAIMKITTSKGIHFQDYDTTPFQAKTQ
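20 nM HPGD preincubated 15 min at room temperature with compound in 50 mM Tris-HCl pH 8, 0.01% Tween 20. Started with 1 mM NAD+ and 30 uM prostaglandin E2; NADH fluorescence (360/450 nm) read 5 times over 30-s intervals, last minus first.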
HTT cytoprotect: qHTS Multiplex Assay to Identify Dual Action Probes in a Cell Model of Huntington: Cytoprotection (ATP). PC12 HTT-Q103 induced, cytoprotection, ATP luminescence, 40 h. Potency, µM (doses to about 56.4 µM), for the others: cytoprotection (ATP increase), most hits filed as activators. 230,000 tested, 0.14% active; active means well fitted curve in the direction sought with a large enough effect; inconclusive means small, poorly fitted or top-dose-only effect, or another doubt; inactive means no such curve, though single readings can be large; an effect the other way counts as inactive or inconclusive; further: % of control where 0% means no effect; nearly all actives have a fitted effect of over 45% in size
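PC12 cells stably carrying ecdysone-inducible Htt exon 1 (Q103)–GFP were induced with 100 nM tebufenozide (final) alongside library compounds in a dose series. Cytoprotection was scored as retained ATP by ATPlite luminescence.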
* marks the source's active call; other numbers are inactive results; u = inconclusive; x = no result shown; ! = a repeat was not active; [ ] = another dose, or the depositor's remark. Shown are actives, neighbours in structure and some others; about 9.2% of the full set was active somewhere. Unless noted, the call rests on the fitted dose curve; in most records, active means well fitted inhibition curve with a large enough effect (not every such curve was filed as active); inconclusive means small, poorly fitted or top-dose-only effect, or another doubt; inactive means no such curve, though single readings can be large or run the other way. Potency means the concentration at half of the fitted maximal effect.

SMILES	HTT aggregate	ALDH1A1 inh	Lamin A splicing	JMJD2E inh	HPGD inh	HTT cytoprotect
Cc1cc(F)ccc1NC(=O)c1c(C)oc2c1C1=NCCN1C=N2	x	x	-10%[46 µM]	x	x	x
Cc1nn(-c2ccccc2)c2c1C(c1ccncc1)C(C#N)=C(N)O2 (stereo not given)	29%	14µM*	-5%	-20%	-13%	12%[10 µM]
COCCNC(C(=O)Nc1ccc(C)cc1[N+](=O)[O-])c1ccccc1 (stereo not given)	3%	25µM*	x	-3%	x	-33%
N#CCCN(C(=O)CCl)c1cccc(Cl)c1	18µM*	0.11µM*	x	-2%	x	-116%
COc1ccc(CCN=Cc2c(C)[nH]n(-c3ccc([N+](=O)[O-])cc3)c2=O)cc1OC	4%	9%	x	10%	x	-34%
CCN(CC)S(=O)(=O)c1ccc(N2CCCC2)c(NC(=O)C2CCCCC2)c1	10%[9.22 µM]	x	x	-6%	x	-11%[10 µM]
CCC1=C2CC[C@H]3C(=O)N(C)C(=O)[C@H]3[C@H]2[C@@]2(Cc3ccccc3)C(=NCCc3c[nH]c4ccccc34)OC(=O)N2C1=O	x	-2%	x	3%	-3%	-3%
Cc1ccc(-c2nn(-c3ccccc3)cc2/C=C(\C#N)c2cccc(C#N)c2)o1	1%	22µM*	16%	9%	-9%	3%[0.074 µM]
COc1ccc(CC(=O)N2CC(=O)N(CCc3ccccc3)C(=O)C2)cc1	2%	10µM*	-6%	-10%	-16%	8%
COc1cccc(C(=O)Nc2ccc(NC(C)=O)cc2)c1	-8%	-2%	6%	-7%	-5%	-22%
Cc1ccc(Sc2ccc(NC(=O)CCl)cc2)c(C)c1	-4%	-6%	-8%	5%	11µM*	-6%[10 µM]
Cn1c(SCC(=O)N/N=C/C=C/c2ccccc2[N+](=O)[O-])nc2ccccc21	1%	u	-24%	2%	-5%	8%[10 µM]
O=C(N/C(=C\c1ccccc1)C(=O)N1CCN(CCO)CC1)c1ccccc1	-15%	3%	-7%	1%	-1%	x
COc1ccc(C[C@H](O)CN2CCOCC2)cc1	x	-3%[13.5 µM]	x	x	0%	2%[10 µM]
COc1ccc(N=C2O/C(=C/c3sc(=S)n(CC4CCCO4)c3O)N=C2C#N)cc1 (stereo not given)	3%[9.22 µM]	1.1µM*	x	2%	x	27%[10 µM]
COc1ccccc1C(=O)NCC(=O)Nc1ccccc1	0.35µM*	0%	-3%	4%	-3%	-16%
COc1ccc(CNC(=O)c2csnn2)cc1	8%	25µM*	-2%	-9%	-19%	-18%
CCOCCCn1c(=S)[nH]c2cc(C(=O)NCC(OC)OC)ccc2c1=O	1%	8.9µM*	x	0%	x	-20%
CC(C)N1CCc2c(sc(NC(=O)c3ccc(S(=O)(=O)N4CCOCC4)cc3)c2C#N)C1	11%	10µM*	-3%	-27%	-14%	-11%
COc1cc(C(=O)Oc2ccccc2/C=N/NC(=O)c2ccc(C)c(Cl)c2)cc(OC)c1OC	2.8µM*	12%	-8%	-8%	-5%	-81%[10 µM]
CC1(C)CCC=[N+]1[O-]	x	4%	u	-3%	-13%	14%[1.9 µM]
CCCn1c(SCC(=O)Nc2sc(C)c(C)c2C#N)nnc1C(C)C	u	2.8µM*	-6%	-10%	x	-11%
CCC(C)c1ccc(NC(=S)NCc2ccccc2OC)cc1 (stereo not given)	-4%[9.22 µM]	u	x	-20%	x	-9%[10 µM]
COc1cccc([C@H]2Oc3ccc(OC)cc3/C(=N\OC[C@@H](O)[C@@H]3O[C@@H]4OC(C)(C)O[C@@H]4[C@H]3O)[C@@H]2O)c1	x	-8%[13.5 µM]	x	x	x	-11%[10 µM]
CCCSCCCNC(=O)c1cc2n(n1)CCCN(Cc1ccc(C)cc1)C2=O	x	x	4%[46 µM]	x	x	x
SMILES	HTT aggregate	ALDH1A1 inh	Lamin A splicing	JMJD2E inh	HPGD inh	HTT cytoprotect
CCOC(=O)c1cc(C(=O)OCC)cc(-n2c(C)cc(C(=O)CN3CCOCC3)c2C)c1	9%	u	5%	13µM*	-21%	-23%[10 µM]
Cc1ccc(-c2ccc(C3C(C#N)=C(N)Oc4n[nH]c(C)c43)o2)cc1 (stereo not given)	u	u	u	u	-27%	-57%
O=C(/C=C/c1ccccc1)NCCC1=CCCCC1	-19%	-1%	u	13%	28µM*	10%[10 µM]
CCOC(=O)C1=C(c2ccccc2)NC(=O)NC1c1ccc(O)c(OCC)c1 (stereo not given)	22%	-11%	-10%[46 µM]	3%	x	-24%
COc1ccc(-c2nc(-c3ccccc3)c(-c3cc([N+](=O)[O-])ccc3C)[nH]2)cc1O	-31%	-12%	u	-5%	-10%	-58%
CCOC(=O)c1ccc(N2C(=O)C3C(C2=O)C(C(=O)c2ccc(Cl)cc2)N2CCCC32)cc1 (stereo not given)	u	13µM*	-12%	u	2.2µM*	-20%[0.074 µM]
C[N+]1(C)CCC(=C2c3ccccc3CC(=O)c3sccc32)CC1	4%	7.1µM*	13%	3%	u	u
CCCn1c(SCC(=O)Nc2cc(S(=O)(=O)N(C)C)ccc2OC)n[nH]c1=O	-12%	-5%	-11%[46 µM]	2%	x	-19%
CC(Sc1nc(-c2ccccc2)cc(C(F)(F)F)n1)C(=O)N1CCCCC1 (stereo not given)	-13%	-10%	6%	-2%	7.1µM*	-26%
NS(=O)(=O)c1ccc(CCNC(=O)c2ccc3nc(Cc4ccccc4)oc3c2)cc1	x	x	8%[46 µM]	x	x	x
O=[N+]([O-])c1ccc(-n2nnnc2CN2CCCCC2)cc1	-26%[9.22 µM]	20µM*	x	3%	x	-23%[10 µM]
Cc1cccc(-c2ccc(-c3cc(=O)oc4cc(C)cc(C)c34)cc2)c1	x	8%	x	x	-4%	-34%
O=C(CSc1nc2c(cnn2-c2ccc(F)cc2)c(=O)[nH]1)N1CCCc2ccccc21	11%	-6%	-2%	u	x	14%
CC(C)(O)C(=O)NNC(=S)Nc1cccc(C(F)(F)F)c1	15%	u	u	-25%	x	29%
COc1ccccc1NC(=O)Cn1c(=O)n2nc(C)nc2c2ccccc21	6%	20µM*	-1%	2%	-16%	-13%
O=c1cc(-c2ccccc2Cl)oc2c([N+](=O)[O-])ccc(O)c12	x	0%	x	x	-18%	-32%
CC(C)CC(N=Cc1c(O)c2ccccc2oc1=O)C(=O)O (stereo not given)	1%	14µM*	x	2%	x	8%
CSc1nc(=S)c2[nH]c(=S)[nH]c2[nH]1	3%[9.22 µM]	1.4µM*	x	11µM*	x	15%[10 µM]
O=C(CSc1nnc(-c2ccco2)o1)N1c2ccccc2CCc2ccccc21	-29%	-8%	u	-10%	-8%	7%
Cc1ccc(/C=C(\NC(=O)c2ccccc2)C(=O)NCCc2ccccn2)o1	8%	22µM*	2%	5%	-18%	2%[0.074 µM]
O=c1[nH]c(SCc2ccccc2F)nc2ccccc12	-7%[9.22 µM]	u	19%[46 µM]	u	x	-13%[10 µM]
